# A selection: hits, their analogues and other compounds. The true share with any hit is near 8%.
# HT1080NT lethal: kills 2HG-producing HT-1080-NT fibrosarcoma cells. HT-1080-NT fibrosarcoma viability, CellTiter-Glo ATP luminescence, 48 h. Potency, µM (series often up to 46.1 µM), without a hit: at the top dose activity, negative = less viability, actives largely listed as cytotoxic. 1.6% of 360,000 active;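 further: NT is the 2HG producing partner of a matched IDH1 knockdown line; 0% = DMSO-treated cells and -100% = media-only wells without cells; nearly all actives have a fitted effect of over 55% in size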
#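 Fibrosarcoma NT cells, 750 per well in 5% FBS RPMI, were exposed to compound for 48 hours. Viability: CellTiter-Glo luminescence.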
# HT1080 IDH1KD tx: toxicity to HT-1080 IDH1 knockdown cells (counter line); 2% of 360,000 active; Potency, µM (series often up to 46.1 µM), without a hit: top-dose activity, negative = toxicity, usual class: cytotoxic; HT-1080 IDH1 knockdown viability, ATP luminescence, 48 h;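 further: 0% = DMSO wells and -100% = cell-free medium wells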
#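 CellTiter-Glo luminescence after 48 h compound exposure at 37 degrees C of IDH1-knockdown HT-1080 cells in 5% FBS RPMI. %Activity scaled between DMSO wells and cell-free media wells, with curves fitted and assigned curve classes.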
# KB-V1 MDR tox: kills drug-selected multidrug resistant KB-V1 cells; KB-V1 MDR cells viability, CellTiter-Glo, 72 h; Potency, µM (doses to about 46.1 µM), most hits filed as cytotoxic; 3.4% of 400,000 active; AID 1347076; further: on the % scale 0 is the no-effect control and ±100 the full control effect; nearly all actives have a fitted effect of over 60% in size
#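 Compound-treated KB-V1 multidrug-resistant cells, 72 h, 37 degrees C; viability by CellTiter-Glo. Fitted qHTS curves give the values.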
# SW480 rereplic: DNA re-replication induction in SW480 cells; SW480 DNA re-replication, Hoechst DNA content imaging, 48 h; Potency, µM (series often up to 46.1 µM), for the others: at the top dose re-replication activation, hits mostly activators; 1.8% of 340,000 active; further: % of control where 0% means no effect; nearly all actives have a fitted effect of over 55% in size
#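 250 cells/well; 23 nL cpd via pin tool; 48 hr, 37 C, 5% CO2; Hoechst 40 min; imager read of total nuclear intensity, ex 405/em 500-530 nm.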
# MCF10A rereplic: inducers of DNA re-replication in MCF 10A breast cells. MCF 10A DNA re-replication, Hoechst nuclear intensity, 48 h. Potency, µM (doses to about 46.1 µM), inactives show at the highest dose activity, positive = re-replication, most hits filed as activators. 2.9% of 350,000 active. AID 624296; further: % of control where 0% means no effect; nearly all actives have a fitted effect of over 50% in size
# KB-3-1 cytotox: KB-3-1 parental cell cytotoxicity | 1.4% of 400,000 active | KB-3-1 viability, CellTiter-Glo ATP luminescence, 72 h | Potency, µM (top dose mostly 46.1 µM), most hits filed as cytotoxic; further: on the % scale 0 is the no-effect control and ±100 the full control effect; nearly all actives have a fitted effect of over 60% in size
#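 Luminescent ATP read-out (CellTiter-Glo) measures survival of drug-naive KB-3-1 cells after 72 h compound exposure at 37 °C. Titration series was screened from lowest to highest concentration, with DMSO vehicle plates as background controls.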
# Numbers without * were called inactive; i = inactive; ? = inconclusive; / = no result given; [ ] = another dose, or the depositor's remark. The call rests on the fitted dose curve; in most records, active means well fitted curve in the direction sought with a large enough effect; inconclusive means small, poorly fitted or top-dose-only effect, or another doubt; inactive means no such curve, though single readings can be large; an effect the other way counts as inactive or inconclusive. Potency means the concentration at half of the fitted maximal effect.
SMILES,HT1080NT lethal,HT1080 IDH1KD tx,KB-V1 MDR tox,SW480 rereplic,MCF10A rereplic,KB-3-1 cytotox
CC1(C)Cc2c(sc(NC(=O)COc3ccc(Cl)cc3)c2C(N)=O)C(C)(C)N1,3%,7%,i,-4%,7%,i
CN(C)c1nc(C(=O)NN)nc(N(C)C)n1,1%,21%,i,16%,3.7µM*,i
CN(C)CCCNc1ncnc2oc(-c3ccccc3)c(-c3ccccc3)c12,?,23µM*,i,?,?,?
CCOC(=O)N(NC(=O)C(O)(c1ccccc1)c1ccccc1)c1ccccc1,11%,14%,i,2.9µM*,4%,i
O=C(Nc1cccc(-c2csc(-c3ccccc3)n2)c1)c1cccs1,?,-24%,15µM*,-1%,13%,i
Cc1cccc(C)c1NC(=O)CN(C)C(=O)c1cccc(S(=O)(=O)N2CCN(c3ccccc3)CC2)c1,-5%,-17%,i,7%,0%,i
O=c1c(/C=C(\O)c2ccc(F)cc2)nc2ccccc2n1-c1ccccc1,8%,18%,i,20%,6%,i
CCOC(=O)c1c(C=O)c(C)n(Cc2ccc(C)cc2)c1C,-22%,?,?,?,?,?
CCc1cccc2sc(N(CCCN3CCOCC3)C(=O)CS(=O)(=O)c3ccccc3)nc12,-9%,-2%,i,0%,2%,i
Cc1ccc(NC(=O)c2cccc(S(=O)(=O)N(C)c3ccccc3)c2)cc1S(=O)(=O)N1CCOCC1,-4%,-15%,5.2µM*,0%,-2%,?
Cc1cc(-n2c(SCC(=O)NCc3cccs3)nc3n[nH]c(C)c3c2=N)ccc1Cl,?,?,i,5%,?,i
Cc1ccc(CN=Cc2[nH]c3ccc(Br)c(Cl)c3c2O)cc1,-24%,18µM*,i,-9%,4%,i
COCCNC(=S)NN=C1CCCCC1,-15%,-13%,i,18µM*,3%,i
Cc1ccc(N2C(=O)c3cccc4c(N5CCN(C)CC5)ccc(c34)C2=O)c2cccnc12,?,11µM*,i,-5%,-9%,i
COc1cc(NC(=O)c2ccc(C)c(Cl)c2)ccc1NC(=O)c1cc2ccccc2o1,/,/,i,/,/,i
Nc1c(Cl)c(Cl)nc(C(=O)OCC(=O)NCc2ccccc2)c1Cl,16%,0%,i,-4%,0%,i
CC1(C)Cc2c(sc(NC(=O)c3ccc4ncsc4c3)c2C(N)=O)C(C)(C)N1,23µM*,23µM*,?,?,?,?
O=C(NCCn1cc(SCc2ccccc2F)c2ccccc21)c1cccs1,/,/,i,/,/,?
CCN(CC)S(=O)(=O)c1ccc2c(c1)N(CC(=O)NCc1ccccc1)C(=O)C1CCCCN21 (stereo not given),/,/,i,/,/,i
O=[N+]([O-])c1ccc(-c2ccc(/C=N/Nc3nc(N4CCCC4)nc(N4CCCC4)n3)o2)cc1,2%,7%,i,?,?,i
Cc1nc(Nc2nc3ccccc3o2)nc2c1CCCC2,/,/,i,/,/,i
COc1ccc2cc3cc(C(=O)Nc4ccccc4N4CCN(C)CC4)oc3nc2c1,2%,7%,12µM*,?,?,?
Nc1nc(SCC(=O)Nc2ccccc2Sc2ccccc2)n[nH]1,8%,-18%,15µM*,-3%,-6%,i
C=CCn1c(SCC(=O)Nc2sccc2C(N)=O)nc2ccc(Cl)cc2c1=O,?,?,?,2%,26%,?
CCNC(=O)c1c(NC(C)=O)sc2c1CCCC2,14%,10%,i,1%[9.22 µM],-2%,i
COc1ccccc1C=C1SC(=S)NC1=O,-7%,-5%,i,0%,17%,i
O=C(c1ccco1)[C@@H]1[C@@H]2C(=O)N(c3ccccc3)C(=O)[C@@H]2C2c3ccccc3C=CN21 (stereo not given in full),4%,-17%,i,-2%,-1%,i

# Compound activity: PubChem BioAssay, National Center for Advancing Translational Sciences (NCATS)
